Screening results: PubChem BioAssay, National Center for Advancing Translational Sciences (NCATS)
This excerpt belongs to a sample that is enriched for hits.
TbPYK inhibitor: qHTS of Trypanosoma Brucei Inhibitors. pyruvate kinase (Trypanosoma brucei), Q57TT1. TbPYK enzyme, Kinase-Glo Plus ATP luminescence, 45 min. Potency, µM (titrated, usually from 76.8 µM), actives largely listed as inhibitors. 410,000 compounds, 0.12% hits; further: nearly all actives have a fitted effect of over 50% in size
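Activity of T. brucei pyruvate kinase was followed by Kinase-Glo Plus luminescence after the enzyme reacted 45 min at room temperature with 130 uM ADP (final) and substrate. Test compounds were added before ADP at multiple concentrations.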
Cycloheximide cs: Cycloheximide Counterscreen for Small Molecule Inhibitors of Shiga Toxin; cell reporter, cycloheximide protein synthesis inhibition counterscreen; max response, %; 300,000 compounds, 12% hits; in the data active means max response mostly above about 13%, no sharp cut-off; inactive means mostly below about 14%; further: read at 38.3 µM for the half of the compounds with a filed dose
LmPK inhibitor: qHTS Assay for Inhibitors of Leishmania Mexicana Pyruvate Kinase (LmPK); purified LmPK, Kinase-Glo ATP luminescence, 1 h; 290,000 compounds, 0.37% hits; Potency, µM (top dose mostly 57.5 µM), usual class: inhibitors; AID 1721, 2009; Q27686
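Screened at intermediate enzyme activity to detect both inhibitors and activators: LmPK at 0.1 nM, with a 0.5 nM enzyme column as activation reference. PEP 0.5 mM, ADP 0.1 mM; ATP detected by luminescence after 1 h.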
Shiga toxin inh: A qHTS for Small Molecule Inhibitors of Shiga Toxin. Vero cells, Shiga toxin protein synthesis inhibition reporter. inhibition, % at 38.7 µM. 290,000 compounds, 9.2% hits. AID 2315, 2010; in the data active means inhibition mostly above about 28%, no sharp cut-off; inactive means mostly below about 43%
Sm TGR block: qHTS Assay for the Inhibitors of Schistosoma Mansoni Peroxiredoxins; Schistosoma mansoni thioredoxin glutathione reductase (TGR), Q962Y6; purified TGR, DTNB reduction, TNB absorbance 405 nm; Potency, µM (series often up to 114 µM), hits mostly inhibitors; 360,000 compounds, 3% hits; AID 485364, 2010; further: nearly all actives have a fitted effect of over 60% in size
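Kinetic colorimetric format: TGR-catalysed, NADPH-driven DTNB reduction monitored via TNB absorbance. Enzyme dispensed at 20 nM; compound exposure 15 min at room temperature before reaction start.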
Giardia FBPA inh: qHTS Assay for Inhibitors of Fructose-1,6-bisphosphate Aldolase from Giardia Lamblia; purified Giardia FBPA; Potency, µM (titrated, usually from 59.6 µM), most hits filed as inhibitors; 290,000 compounds, 0.71% hits; further: nearly all actives have a fitted effect of over 55% in size
Target sequence (A8B2U2 whole entry, looked up): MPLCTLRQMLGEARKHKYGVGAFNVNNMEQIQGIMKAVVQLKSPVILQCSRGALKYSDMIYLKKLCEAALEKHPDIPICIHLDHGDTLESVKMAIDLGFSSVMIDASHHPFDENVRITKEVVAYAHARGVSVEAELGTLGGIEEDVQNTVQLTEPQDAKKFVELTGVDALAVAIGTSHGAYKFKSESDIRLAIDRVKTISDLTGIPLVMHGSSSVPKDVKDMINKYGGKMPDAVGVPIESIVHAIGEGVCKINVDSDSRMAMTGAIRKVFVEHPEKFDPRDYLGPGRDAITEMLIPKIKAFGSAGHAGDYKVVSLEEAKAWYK
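Giardia FBPA (40 nM reagent) was preincubated 10 min at RT with compound (up to 57.5 uM final), then substrate plus GAPDH/TPI/NAD/arsenate coupling system with diaphorase/resazurin was added; resorufin fluorescence (525/598 nm) was read after 20 min.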
Hits are given with their value; 0 = inactive; ? = inconclusive; - = not tested or not shown; [ ] = dose if it differs, or a comment. Unless noted, the call rests on the fitted dose curve; in most records, active means well fitted curve in the direction sought with a large enough effect; inconclusive means small, poorly fitted or top-dose-only effect, or another doubt; inactive means no such curve, though single readings can be large; an effect the other way counts as inactive or inconclusive.

SMILES	TbPYK inhibitor	Cycloheximide cs	LmPK inhibitor	Shiga toxin inh	Sm TGR block	Giardia FBPA inh
Cc1ccc(S(=O)(=O)N2CCc3ccccc3C2)cc1C	0	0	0	0	0	0
COc1ccc2[nH]cc(CCNC(=O)Nc3cccc(F)c3)c2c1	0	-	-	-	0	-
NS(=O)(=O)c1ccc(NC(=S)Nc2cc(Cl)c(Cl)cc2Cl)cc1	0	0	0	0	31.6µM	0
Cn1cccc1C(=O)OCC(=O)Nc1sccc1C#N	0	-	-	-	-	-
C[C@H]1CN([C@@H](C)CO)C(=O)CCCn2nncc2CO[C@H]1CN(C)C(=O)Nc1cccc2ccccc12	0	-	-	-	-	-
CCNC(=S)N/N=C/c1ccc(OCc2ccc(C(=O)OC)cc2)cc1	0	0	0	0	0	0
COc1ccc(OC)c(S(=O)(=O)NC(=O)C2(C)CCN2C(=O)c2ccco2)c1 (configuration not stated)	0	-	-	-	-	-
CN1OC[C@@H]2CN[C@H](c3cccc(-c4ccccc4)c3)C[C@@H]21	0	-	-	-	-	-
O=C(COC(=O)c1ccccc1Cc1ccccc1)Nc1ccc(SC(F)F)cc1	0	54	0	129	0	0
CCOc1ccc(NCc2cccn2-c2nnc(N3CCC(C(=O)NCCCN4C(C)CCCC4C)CC3)s2)cc1 (configuration not stated)	0	0	0	0	0	-
CC(C)(C)NC(=O)NC(=O)COC(=O)c1c(F)cccc1Cl	0	36	0	109	0	0
CCC1(c2ccccc2)NC(=O)NC1=O (configuration not stated)	-	0	-	0	-	0
Cc1ccc2c(c1)c1cccc3c1n2CCN3CCC(N)=O	0	34.2	0	189.6	0	0
c1ccc(-c2noc(CC3CCCCC3)n2)nc1	0	49.8	0	81.8	0	0
CCOc1ccc2nc(N3CCC(C(=O)N4CCN(C(=O)c5ccco5)CC4)CC3)sc2c1	0	0	0	0	0	0
COc1ccc(-c2cc(-c3c(O)c(OC)c4occc4c3OC)[nH]n2)cc1	0	21	0	79	0	0
CCCCNC(=O)C1c2ccccc2OCC(=O)N1CCc1ccccc1 (configuration not stated)	0	-	-	-	-	-
Cc1ccc(C(C)C)c(OCC(=O)NC2CCN(C)CC2)c1	0	0	0	0	0	-
CCC(Sc1nc2ncccc2[nH]1)C(=O)Nc1cccc(OC)c1 (configuration not stated)	0	-	-	-	0	-
CC(=O)Oc1ccc2c(=O)c(-c3ccccc3)coc2c1	0	38.5	0	80.4	0	0
O=C(Cc1cccs1)Nc1cccc(-c2nc3cc4ccccc4cc3[nH]2)c1	0	68.3	0	119.8	0	0
CC1CCCCN1CCNC(=O)c1ccc2c(=O)n(Cc3ccc(Cl)cc3)c(=S)[nH]c2c1 (configuration not stated)	0	0	0	0	0	-
CCOC(=O)C1CCN(C(c2ccccn2)c2c(C)[nH]c3ccccc23)CC1 (configuration not stated)	0	0	0	0	0.282µM	0
O=C(Cc1cccs1)Nc1ccc(F)cc1	0	10.0	0	0	0	0
N#C/C(=C\c1ccc(Cl)cc1)c1nc2ccccc2o1	0	0	0	0	0	0
SMILES	TbPYK inhibitor	Cycloheximide cs	LmPK inhibitor	Shiga toxin inh	Sm TGR block	Giardia FBPA inh
CC(C)c1ccc(NC(=O)c2ccc(F)c(S(=O)(=O)N3CCc4ccccc4C3)c2)cc1	0[15.4 µM]	-	-	-	0	-
O=C1CCCc2nc(N3CCN(C(=O)c4ccco4)CC3)ncc21	0	19.5	0	25.1	0	-
COc1ccc2[nH]c3c(c2c1)CCN1C(=O)C(CC(=O)NCCN2CCOCC2)C[C@H](C(=O)N2CCOCC2)[C@@]31C (some centres not stated)	0	-	-	-	-	-
O=c1c(-c2ccccc2)nc2cnc(N3CCOCC3)nc2n1C1CC1	-	-	-	-	-	0
Clc1ccc2[nH]c3c(NCCN4CCOCC4)ncnc3c2c1	0	0	0	0	0	0
NC(=O)CCn1c2ccccc2c2ccccc21	0	0	0	0	-	0
O=C(O)c1ccc(-c2nc(-c3ccccc3)cs2)cc1	0	37	0	41	0	0
Cc1cc(/C=C(\C#N)C(=O)Nc2ccccc2)c(C)n1-c1ccc(F)cc1	0	-	-	-	0	-
CCCCCC(=O)N1C[C@H](n2cc(C3CC3)nn2)[C@@H](O)C[C@@H]1c1ccccc1	0	-	-	-	-	-
Cc1nnc(NC(=O)c2ccccc2Br)s1	0	23.7	0	0	0	0
Cc1cccc(N(C)c2nc3ccc(C(=O)c4ccccc4)cc3n3c(C)nnc23)c1	0[15.4 µM]	-	-	-	0	-
Cc1nn(-c2ccc(Cl)cc2Cl)c(=O)c2ccccc12	0	0	0	0	0	0
CCOc1ccc(N2C(=O)/C(=C\c3cccs3)C(=O)NC2=S)cc1	?	0	0	0	8.91µM	0
c1csc(-c2nnc(NC3CCCCC3)c3ccccc23)c1	0	0	0	0	0	0
Cc1ccc(NC(=O)Cc2c(C(=O)O)c(C)cn2C)cc1Cl	0	-	-	-	0	-
Cc1ccn2c(C=O)c(-c3ccc(F)cc3)c(C=O)c2c1	0	28	0	0	0	0
CC(=O)Nc1nonc1-c1nnc(SCC(=O)Nc2cccc(C)c2C)n1-c1ccccc1	0	-	-	-	0	-
CN(C)S(=O)(=O)N1CCc2ccccc21	0	0	0	0	?	0
Cc1ccc(Nc2nc(CSc3nnc(-c4ccccc4)n3C)cs2)cc1	0	32	0	52	0	0
Cc1ccc(/C=C/C(=O)N2CCCC(C(N)=O)C2)o1 (configuration not stated)	0	0	0	0	32µM	0
N#CCSc1ccc(-c2nc3ccccc3[nH]2)cn1	0	29	25µM	44	0	0
COc1ccccc1-c1ccc(=O)n(CC(=O)NCc2cccs2)n1	0	0	0	40.5	0	0
CCCN(CCC)CCNC(=O)CCC(=O)Nc1ccc2nc(N3CCOCC3)cc(C)c2c1	0	40	0	75	0	0
CN(c1ccc(C(=O)NCc2ccco2)cc1)S(C)(=O)=O	0	0	0	0	0	0
CN(C)c1ccc(-c2ccc3c(=O)c4ccccc4n(C)c3c2)cn1	0	58	0	87	?	0
